Reference: the supplement of paper PMC11732987, “Enantioselective OTUD7B fragment discovery through chemoproteomics screening and high-throughput optimisation” (Communications Chemistry, 2025)

What was measured:
Assay in all cases: log2 ratio of Biotin-Ahx-Ub-VS probe labelling (fragment/DMSO); higher = less target engagement (more negative = stronger competition), active = hit call of the paper (q ≤ 0.05, log2 ratio ≤ -1)
Conditions in all cases: compound concentration: 200 uM; treatment time: 3 h
[1] = target: T1, USP42 (UniProt Q9H9J4)
T1 sequence (whole entry): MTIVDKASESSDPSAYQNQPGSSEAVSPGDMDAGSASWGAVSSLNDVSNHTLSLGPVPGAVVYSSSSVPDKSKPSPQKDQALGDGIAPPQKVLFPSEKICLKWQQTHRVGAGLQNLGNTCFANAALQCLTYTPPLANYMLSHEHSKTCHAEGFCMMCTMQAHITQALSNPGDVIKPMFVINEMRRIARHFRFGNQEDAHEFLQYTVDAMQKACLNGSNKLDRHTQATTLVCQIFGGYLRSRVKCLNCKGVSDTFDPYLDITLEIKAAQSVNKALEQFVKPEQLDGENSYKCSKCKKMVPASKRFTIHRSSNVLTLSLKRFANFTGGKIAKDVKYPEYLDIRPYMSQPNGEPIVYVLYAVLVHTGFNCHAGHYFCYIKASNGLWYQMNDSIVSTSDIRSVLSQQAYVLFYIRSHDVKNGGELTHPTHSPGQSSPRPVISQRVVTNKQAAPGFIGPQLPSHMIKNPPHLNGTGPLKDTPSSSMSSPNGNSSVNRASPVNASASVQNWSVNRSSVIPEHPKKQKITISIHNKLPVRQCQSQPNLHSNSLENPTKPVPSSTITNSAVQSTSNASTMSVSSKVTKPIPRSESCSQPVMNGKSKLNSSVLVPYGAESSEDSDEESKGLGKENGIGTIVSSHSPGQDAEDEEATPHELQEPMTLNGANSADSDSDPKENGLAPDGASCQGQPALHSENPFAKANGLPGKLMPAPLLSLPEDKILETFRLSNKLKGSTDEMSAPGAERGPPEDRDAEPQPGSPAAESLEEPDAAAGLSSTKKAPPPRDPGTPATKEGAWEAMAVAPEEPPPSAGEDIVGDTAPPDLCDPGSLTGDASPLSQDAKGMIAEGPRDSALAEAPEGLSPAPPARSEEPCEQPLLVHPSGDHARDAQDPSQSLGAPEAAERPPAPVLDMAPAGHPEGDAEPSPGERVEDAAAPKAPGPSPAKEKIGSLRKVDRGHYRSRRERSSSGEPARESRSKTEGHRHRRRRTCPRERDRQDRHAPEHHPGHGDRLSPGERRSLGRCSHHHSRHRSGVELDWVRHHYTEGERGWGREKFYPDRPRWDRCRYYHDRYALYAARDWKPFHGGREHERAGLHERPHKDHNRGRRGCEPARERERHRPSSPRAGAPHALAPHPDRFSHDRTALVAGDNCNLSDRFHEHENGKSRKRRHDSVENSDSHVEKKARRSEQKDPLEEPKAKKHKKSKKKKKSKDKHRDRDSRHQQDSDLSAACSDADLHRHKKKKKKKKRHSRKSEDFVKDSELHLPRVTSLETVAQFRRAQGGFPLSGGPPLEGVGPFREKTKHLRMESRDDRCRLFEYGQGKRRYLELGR
Procedure, shortened: (§1)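 HEK293T lysate (495 µg per sample, in Tris/CHAPS/IGEPAL buffer with protease inhibitors) was exposed in triplicate for 3 h to fragment at 200 µM or to vehicle, then to Biotin-Ahx-Ub-VS at 0.5 µM final for 1 h. Labelled DUBs were enriched on NeutrAvidin, digested with LysC and trypsin, and analysed by diaPASEF LC-MS/MS. Spectronaut label-free quantities were normalised to the global median, and values are average log2 ratios of fragment over vehicle from an unpaired t-test. Only proteins with ≥2 unique peptides were used.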

[2] = target: USP46 (UniProt P62068)
Chain of USP46 (P62068 whole entry): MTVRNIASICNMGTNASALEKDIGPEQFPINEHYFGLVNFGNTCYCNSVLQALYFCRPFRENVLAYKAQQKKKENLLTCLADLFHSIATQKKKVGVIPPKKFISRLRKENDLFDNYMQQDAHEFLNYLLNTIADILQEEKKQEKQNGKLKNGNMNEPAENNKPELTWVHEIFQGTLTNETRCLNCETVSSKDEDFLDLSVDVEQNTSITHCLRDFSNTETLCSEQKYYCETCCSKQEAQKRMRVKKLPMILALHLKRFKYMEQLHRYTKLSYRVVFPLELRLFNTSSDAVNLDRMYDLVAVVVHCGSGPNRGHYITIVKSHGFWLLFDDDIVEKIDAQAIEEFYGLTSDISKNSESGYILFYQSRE
Procedure, shortened: as §1

[3] = target: T2, USP47 (UniProt Q96K76)
T2 sequence (whole entry): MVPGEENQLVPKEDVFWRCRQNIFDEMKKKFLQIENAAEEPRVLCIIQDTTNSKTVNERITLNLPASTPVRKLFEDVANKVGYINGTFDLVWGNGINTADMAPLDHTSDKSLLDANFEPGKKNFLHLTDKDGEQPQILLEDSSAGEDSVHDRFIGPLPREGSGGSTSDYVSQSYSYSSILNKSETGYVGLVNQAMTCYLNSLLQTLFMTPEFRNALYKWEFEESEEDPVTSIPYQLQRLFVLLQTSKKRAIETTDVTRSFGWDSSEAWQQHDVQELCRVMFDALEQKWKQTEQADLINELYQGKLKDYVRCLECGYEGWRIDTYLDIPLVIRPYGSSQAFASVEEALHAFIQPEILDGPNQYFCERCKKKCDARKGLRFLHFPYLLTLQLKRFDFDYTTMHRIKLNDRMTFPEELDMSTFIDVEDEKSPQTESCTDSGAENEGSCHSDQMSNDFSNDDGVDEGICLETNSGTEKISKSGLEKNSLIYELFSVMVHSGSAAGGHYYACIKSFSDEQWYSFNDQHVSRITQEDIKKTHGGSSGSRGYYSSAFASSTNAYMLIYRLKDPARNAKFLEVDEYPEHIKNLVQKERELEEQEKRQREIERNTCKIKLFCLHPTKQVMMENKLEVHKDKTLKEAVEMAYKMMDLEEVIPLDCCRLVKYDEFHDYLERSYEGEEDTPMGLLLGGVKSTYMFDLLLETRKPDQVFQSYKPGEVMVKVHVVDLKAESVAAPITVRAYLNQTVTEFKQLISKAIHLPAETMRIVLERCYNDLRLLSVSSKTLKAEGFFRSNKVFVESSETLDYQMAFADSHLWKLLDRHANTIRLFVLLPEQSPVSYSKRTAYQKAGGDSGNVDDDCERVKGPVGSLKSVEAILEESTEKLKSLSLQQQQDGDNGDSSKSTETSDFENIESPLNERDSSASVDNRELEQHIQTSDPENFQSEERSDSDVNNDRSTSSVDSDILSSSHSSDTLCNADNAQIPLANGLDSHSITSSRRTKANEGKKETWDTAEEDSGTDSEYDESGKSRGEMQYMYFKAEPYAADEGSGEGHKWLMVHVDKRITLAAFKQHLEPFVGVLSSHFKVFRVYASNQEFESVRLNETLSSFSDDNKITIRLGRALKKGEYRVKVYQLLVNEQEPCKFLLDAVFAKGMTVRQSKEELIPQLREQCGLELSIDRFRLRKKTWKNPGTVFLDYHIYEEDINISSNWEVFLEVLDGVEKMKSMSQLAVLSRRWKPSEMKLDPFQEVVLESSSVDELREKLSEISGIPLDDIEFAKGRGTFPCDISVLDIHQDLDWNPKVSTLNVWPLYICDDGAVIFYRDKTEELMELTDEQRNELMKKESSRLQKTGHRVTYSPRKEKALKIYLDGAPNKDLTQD
Procedure, shortened: as §1

[4] = target: T3, USP48 (UniProt Q86UV5)
T3 sequence (whole entry): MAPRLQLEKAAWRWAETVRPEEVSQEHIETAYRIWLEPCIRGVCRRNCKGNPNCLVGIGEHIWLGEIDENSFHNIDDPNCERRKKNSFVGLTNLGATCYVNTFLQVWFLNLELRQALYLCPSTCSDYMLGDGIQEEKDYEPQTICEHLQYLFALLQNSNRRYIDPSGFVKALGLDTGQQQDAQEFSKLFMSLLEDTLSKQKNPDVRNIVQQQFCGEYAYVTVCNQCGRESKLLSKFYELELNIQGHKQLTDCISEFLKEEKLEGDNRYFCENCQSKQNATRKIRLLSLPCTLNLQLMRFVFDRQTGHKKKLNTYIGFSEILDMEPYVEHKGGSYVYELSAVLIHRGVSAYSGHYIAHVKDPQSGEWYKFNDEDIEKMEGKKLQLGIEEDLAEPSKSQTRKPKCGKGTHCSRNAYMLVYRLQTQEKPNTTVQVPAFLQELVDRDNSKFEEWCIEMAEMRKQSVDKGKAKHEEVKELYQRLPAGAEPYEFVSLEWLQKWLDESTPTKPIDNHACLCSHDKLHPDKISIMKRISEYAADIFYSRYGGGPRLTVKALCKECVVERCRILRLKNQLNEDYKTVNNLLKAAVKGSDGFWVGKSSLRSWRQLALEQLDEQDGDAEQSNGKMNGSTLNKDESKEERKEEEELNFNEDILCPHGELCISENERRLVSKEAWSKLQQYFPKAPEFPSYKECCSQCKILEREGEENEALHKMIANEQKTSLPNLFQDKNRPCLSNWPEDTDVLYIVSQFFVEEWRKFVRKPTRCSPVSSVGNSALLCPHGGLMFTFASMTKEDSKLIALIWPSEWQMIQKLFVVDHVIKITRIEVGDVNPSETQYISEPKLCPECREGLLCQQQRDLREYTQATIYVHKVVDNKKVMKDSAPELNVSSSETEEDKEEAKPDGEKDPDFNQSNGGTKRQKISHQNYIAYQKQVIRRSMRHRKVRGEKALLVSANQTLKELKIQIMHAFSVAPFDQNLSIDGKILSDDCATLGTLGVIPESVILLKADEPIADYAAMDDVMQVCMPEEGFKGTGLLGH
Procedure, shortened: as §1

[5] = target: T4, USP5 (UniProt P45974)
T4 sequence (whole entry): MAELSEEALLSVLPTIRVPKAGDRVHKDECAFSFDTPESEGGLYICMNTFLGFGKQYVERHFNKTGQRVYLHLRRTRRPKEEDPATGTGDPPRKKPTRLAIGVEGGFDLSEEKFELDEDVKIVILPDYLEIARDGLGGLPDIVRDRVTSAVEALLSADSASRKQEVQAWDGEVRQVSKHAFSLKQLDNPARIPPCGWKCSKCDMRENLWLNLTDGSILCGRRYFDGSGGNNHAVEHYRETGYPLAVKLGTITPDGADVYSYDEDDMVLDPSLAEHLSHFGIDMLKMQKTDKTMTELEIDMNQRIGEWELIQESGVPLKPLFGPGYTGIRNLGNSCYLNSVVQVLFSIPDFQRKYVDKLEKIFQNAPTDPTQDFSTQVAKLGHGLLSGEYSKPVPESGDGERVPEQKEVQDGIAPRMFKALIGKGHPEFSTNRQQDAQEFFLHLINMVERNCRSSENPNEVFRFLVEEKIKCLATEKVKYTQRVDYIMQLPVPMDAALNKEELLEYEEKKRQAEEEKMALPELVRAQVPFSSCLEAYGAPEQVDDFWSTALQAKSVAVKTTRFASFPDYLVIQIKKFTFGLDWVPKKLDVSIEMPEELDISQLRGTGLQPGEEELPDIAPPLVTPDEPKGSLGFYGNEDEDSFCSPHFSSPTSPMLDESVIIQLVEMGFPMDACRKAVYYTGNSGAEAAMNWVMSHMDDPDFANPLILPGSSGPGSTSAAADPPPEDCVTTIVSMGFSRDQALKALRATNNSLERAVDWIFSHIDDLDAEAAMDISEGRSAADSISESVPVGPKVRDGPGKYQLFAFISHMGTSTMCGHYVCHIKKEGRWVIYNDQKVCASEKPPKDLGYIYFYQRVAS
Procedure, shortened: as §1

[6] = target: USP54 (UniProt Q70EL1)
Chain of USP54 (Q70EL1 whole entry): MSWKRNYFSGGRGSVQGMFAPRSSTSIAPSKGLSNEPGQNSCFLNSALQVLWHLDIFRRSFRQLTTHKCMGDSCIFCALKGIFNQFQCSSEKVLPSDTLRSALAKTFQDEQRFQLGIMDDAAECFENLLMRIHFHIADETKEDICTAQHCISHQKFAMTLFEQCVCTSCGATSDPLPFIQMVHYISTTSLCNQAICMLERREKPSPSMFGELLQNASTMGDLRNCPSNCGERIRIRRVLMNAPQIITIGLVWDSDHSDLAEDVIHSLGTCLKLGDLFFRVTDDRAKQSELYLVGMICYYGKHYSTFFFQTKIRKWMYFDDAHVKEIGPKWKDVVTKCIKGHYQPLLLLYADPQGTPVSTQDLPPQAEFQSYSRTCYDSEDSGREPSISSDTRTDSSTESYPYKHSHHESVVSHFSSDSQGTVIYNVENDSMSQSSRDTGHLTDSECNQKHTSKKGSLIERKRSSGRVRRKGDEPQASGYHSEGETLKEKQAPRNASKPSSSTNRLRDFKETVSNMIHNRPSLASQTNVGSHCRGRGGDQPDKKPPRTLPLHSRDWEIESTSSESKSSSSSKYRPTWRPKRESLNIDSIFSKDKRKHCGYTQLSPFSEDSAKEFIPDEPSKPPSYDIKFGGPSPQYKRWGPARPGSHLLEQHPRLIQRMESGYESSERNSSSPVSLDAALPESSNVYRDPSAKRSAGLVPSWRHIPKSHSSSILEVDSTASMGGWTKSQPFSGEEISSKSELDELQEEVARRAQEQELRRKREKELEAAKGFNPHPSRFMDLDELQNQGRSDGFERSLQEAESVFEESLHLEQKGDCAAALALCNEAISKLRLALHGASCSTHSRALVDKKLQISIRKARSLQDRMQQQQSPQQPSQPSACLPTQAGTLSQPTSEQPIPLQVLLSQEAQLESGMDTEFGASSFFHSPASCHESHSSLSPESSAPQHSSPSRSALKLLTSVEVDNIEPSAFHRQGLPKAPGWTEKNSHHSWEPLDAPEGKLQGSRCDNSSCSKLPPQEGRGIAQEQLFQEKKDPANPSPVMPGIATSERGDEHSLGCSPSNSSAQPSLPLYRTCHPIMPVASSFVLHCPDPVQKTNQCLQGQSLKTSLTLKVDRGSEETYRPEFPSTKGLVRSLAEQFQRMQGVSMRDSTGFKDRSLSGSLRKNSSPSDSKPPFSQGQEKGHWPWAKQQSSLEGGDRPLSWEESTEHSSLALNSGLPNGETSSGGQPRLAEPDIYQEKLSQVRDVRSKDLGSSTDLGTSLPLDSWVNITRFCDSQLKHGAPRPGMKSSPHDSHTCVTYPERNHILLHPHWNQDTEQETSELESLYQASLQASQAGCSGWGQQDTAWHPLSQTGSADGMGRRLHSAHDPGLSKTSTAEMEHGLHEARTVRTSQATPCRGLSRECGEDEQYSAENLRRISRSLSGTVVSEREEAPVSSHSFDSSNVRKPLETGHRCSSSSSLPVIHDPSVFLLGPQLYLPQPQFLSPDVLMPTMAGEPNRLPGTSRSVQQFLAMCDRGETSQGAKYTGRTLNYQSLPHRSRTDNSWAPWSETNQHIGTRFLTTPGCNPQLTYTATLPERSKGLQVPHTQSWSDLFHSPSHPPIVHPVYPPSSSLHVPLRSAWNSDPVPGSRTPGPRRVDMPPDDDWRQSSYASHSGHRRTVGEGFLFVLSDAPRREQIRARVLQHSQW
Procedure, shortened: as §1

[7] = target: USP7 (UniProt Q93009)
Chain of USP7 (Q93009 whole entry, looked up): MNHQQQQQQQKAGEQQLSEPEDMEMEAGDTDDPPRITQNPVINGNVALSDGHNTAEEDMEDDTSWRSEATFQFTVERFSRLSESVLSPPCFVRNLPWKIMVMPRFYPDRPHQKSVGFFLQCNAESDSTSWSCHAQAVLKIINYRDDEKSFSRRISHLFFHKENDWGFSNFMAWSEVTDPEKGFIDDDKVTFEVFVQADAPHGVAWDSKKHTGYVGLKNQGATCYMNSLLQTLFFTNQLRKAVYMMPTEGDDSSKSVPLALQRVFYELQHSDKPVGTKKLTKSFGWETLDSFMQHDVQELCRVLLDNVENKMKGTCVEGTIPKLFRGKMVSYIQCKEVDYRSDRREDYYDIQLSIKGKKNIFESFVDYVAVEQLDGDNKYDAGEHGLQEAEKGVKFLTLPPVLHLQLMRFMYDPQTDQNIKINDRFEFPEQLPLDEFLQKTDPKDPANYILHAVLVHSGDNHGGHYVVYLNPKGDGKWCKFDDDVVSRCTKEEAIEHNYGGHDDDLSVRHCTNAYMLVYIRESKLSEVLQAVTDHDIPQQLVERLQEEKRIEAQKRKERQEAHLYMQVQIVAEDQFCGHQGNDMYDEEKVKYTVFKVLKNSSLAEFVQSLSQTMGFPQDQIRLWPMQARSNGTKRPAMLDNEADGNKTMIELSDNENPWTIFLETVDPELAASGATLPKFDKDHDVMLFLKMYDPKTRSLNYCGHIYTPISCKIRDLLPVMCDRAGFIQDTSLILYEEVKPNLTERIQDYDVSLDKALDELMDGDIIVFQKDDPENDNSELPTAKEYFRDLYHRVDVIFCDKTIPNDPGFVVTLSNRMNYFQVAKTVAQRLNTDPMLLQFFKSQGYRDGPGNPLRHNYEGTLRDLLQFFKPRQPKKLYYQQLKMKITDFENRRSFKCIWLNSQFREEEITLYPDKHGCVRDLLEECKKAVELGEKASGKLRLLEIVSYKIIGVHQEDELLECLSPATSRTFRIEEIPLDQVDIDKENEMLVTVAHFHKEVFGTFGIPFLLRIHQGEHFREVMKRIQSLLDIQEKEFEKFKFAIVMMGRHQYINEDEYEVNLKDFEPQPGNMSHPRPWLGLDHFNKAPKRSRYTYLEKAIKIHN
Procedure, shortened: as §1

[8] = target: T5, USP8 (UniProt P40818)
T5 sequence (whole entry): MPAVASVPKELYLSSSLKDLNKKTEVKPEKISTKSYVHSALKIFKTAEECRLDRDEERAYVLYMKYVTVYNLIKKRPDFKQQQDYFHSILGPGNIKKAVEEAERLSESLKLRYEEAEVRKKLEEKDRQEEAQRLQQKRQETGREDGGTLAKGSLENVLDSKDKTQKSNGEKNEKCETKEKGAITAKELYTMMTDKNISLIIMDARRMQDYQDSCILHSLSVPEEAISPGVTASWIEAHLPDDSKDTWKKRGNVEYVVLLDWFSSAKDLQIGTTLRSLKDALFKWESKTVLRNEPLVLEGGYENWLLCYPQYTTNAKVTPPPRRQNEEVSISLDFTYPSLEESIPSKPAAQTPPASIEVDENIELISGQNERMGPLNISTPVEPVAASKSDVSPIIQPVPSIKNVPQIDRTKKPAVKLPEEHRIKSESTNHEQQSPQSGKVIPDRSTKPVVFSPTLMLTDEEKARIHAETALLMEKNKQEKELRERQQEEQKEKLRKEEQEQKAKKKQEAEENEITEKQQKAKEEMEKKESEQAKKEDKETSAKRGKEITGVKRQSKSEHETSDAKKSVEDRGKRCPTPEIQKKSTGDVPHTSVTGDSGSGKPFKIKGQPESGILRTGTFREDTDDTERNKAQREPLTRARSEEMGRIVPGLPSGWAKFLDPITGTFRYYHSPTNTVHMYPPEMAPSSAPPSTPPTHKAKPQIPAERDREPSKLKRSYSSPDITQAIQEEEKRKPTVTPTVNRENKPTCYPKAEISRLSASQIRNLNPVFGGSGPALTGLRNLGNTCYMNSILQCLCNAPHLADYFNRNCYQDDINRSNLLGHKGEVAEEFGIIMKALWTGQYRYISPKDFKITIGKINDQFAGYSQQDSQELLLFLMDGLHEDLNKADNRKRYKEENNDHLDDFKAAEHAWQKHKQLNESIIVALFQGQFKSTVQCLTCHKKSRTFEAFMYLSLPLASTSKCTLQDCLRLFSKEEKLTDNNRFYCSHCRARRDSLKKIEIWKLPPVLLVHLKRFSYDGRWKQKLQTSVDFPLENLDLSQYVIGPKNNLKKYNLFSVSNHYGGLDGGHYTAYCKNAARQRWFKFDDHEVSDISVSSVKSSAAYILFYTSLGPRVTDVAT
Procedure, shortened: as §1

Measured: log2 ratio of Biotin-Ahx-Ub-VS probe labelling

O=C(CCl)N1CC=C(c2c[nH]c3ccccc23)CC1
active: [2] -1.44 | [7] -1.53
inactive: [1] 0.0977 | [3] 0.0399 | [4] -0.728 | [5] -0.577 | [6] 0.155 | [8] -0.785
